# Only a selection was taken, and hits are over-represented in it overall.
# DT40 TDP1 no CPT – qHTS for Inhibitors of human tyrosyl-DNA phosphodiesterase 1 (TDP1): qHTS in cells in absence of CPT; AID 686978, 2013; Potency, µM (series often up to 46.2 µM), without a hit: at the highest dose activity change, negative = growth inhibition, hits mostly inhibitors; 420,000 compounds, 15% hits; DT40 Tdp1-/- hTDP1 cells, no CPT, ATP luminescence, 48 h; further: potency means the concentration at half of the fitted maximal effect; nearly all actives have a fitted effect of over 55% in size
#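 Chicken DT40 Tdp1-/- cells complemented with human TDP1, screened without camptothecin (DMSO vehicle only), 400 cells/well. Compounds pin-transferred, cells incubated at 37 °C for at least 48 hr. Growth read as ATP-dependent luminescence (CellTiter-Glo, 30 min at RT).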
# 12-LOX inh – Primary qHTS assay for inhibitors of human arachidonate 12S-lipoxygenase (ALOX12): Round 2; Polyunsaturated fatty acid lipoxygenase ALOX12 (Homo sapiens), P18054; purified 12hLO, xylenol orange hydroperoxide absorbance; Potency, µM (series often up to 108 µM), for inactives: at the top dose activity change, negative = inhibition, most hits filed as inhibitors; 580,000 compounds, 1.1% hits; AID 1671190, 2021; further: potency means the concentration at half of the fitted maximal effect
#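 Purified human 12hLO (150 nM final) in 25 mM Hepes, 0.01% Triton X-100, pH 7.0 was preincubated 15 min at room temperature with compound. Then 40 uM arachidonic acid was added, 30 min. Hydroperoxide was read by Fe-XO absorbance ratio 573/405 nm.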
# IL1B secr inh – qHTS for Inhibitors of Inflammasome Signaling: IL-1-beta AlphaLISA Primary Screen. THP-1 LPS/ATP IL-1B secretion, AlphaLISA, 16 h; active compounds read low. 360,000 compounds, 4.7% hits. activity change, % at 57.5 µM; in the data active means activity change below about -50%; inconclusive means mostly about -30% to -49%
#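 THP-1 cells pretreated 1 hr with compounds (up to 57.5 uM final), then stimulated with LPS (250 ng/mL final) plus ATP (1.25 mM final); secreted IL-1B measured by AlphaLISA after 16 hr, decreased signal indicating inhibition.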
# HT1080 IDH1KD tx – qHTS for induction of synthetic lethality in tumor cells producing 2HG: qHTS for the HT-1080-IDH1KD cell line. 360,000 compounds, 2% hits. Potency, µM (doses to about 46.1 µM), for the others: top-dose activity, negative = toxicity, most hits filed as cytotoxic. HT-1080 IDH1 knockdown viability, ATP luminescence, 48 h;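 further: potency means the concentration at half of the fitted maximal effect; 0% = DMSO wells and -100% = cell-free medium wells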
#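 Assay cells: HT-1080 with IDH1 knockdown, 750 per well, RPMI/5% FBS. Exposure: 48 h at 37 °C following 2 h pre-incubation. Read: CellTiter-Glo luminescence; fitted concentration-response, curve class assigned.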
# TDP1 cell CPT – qHTS for Inhibitors of human tyrosyl-DNA phosphodiesterase 1 (TDP1): qHTS in cells in presence of CPT; AID 686979, 2013; Potency, µM (top dose mostly 46.2 µM), for inactives: at the top dose activity change, negative = growth inhibition, most hits filed as inhibitors; 420,000 compounds, 12% hits; chicken DT40 Tdp1-/-;hTDP1 cells + 20 nM CPT, ATP luminescence, 48 h; further: potency means the concentration at half of the fitted maximal effect; nearly all actives have a fitted effect of over 55% in size
#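 Cell growth measured by CellTiter-Glo luminescence after a minimum 48 h, 37 C compound exposure with 20 nM CPT in Tdp1-knockout DT40 cells stably expressing hTDP1, seeded 400/well; qHTS titration format.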
# HT1080-NT tox – qHTS for induction of synthetic lethality in tumor cells producing 2HG: qHTS for the HT-1080-NT fibrosarcoma cell line. Potency, µM (titrated, usually from 46.1 µM), inactives show at the top dose activity, negative = less viability, hits mostly cytotoxic. HT-1080-NT fibrosarcoma viability, CellTiter-Glo ATP luminescence, 48 h. 360,000 compounds, 1.6% hits;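 further: NT is the 2HG producing partner of a matched IDH1 knockdown line; potency means the concentration at half of the fitted maximal effect; 0% = DMSO-treated cells and -100% = media-only wells without cells; nearly all actives have a fitted effect of over 55% in size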
#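 Compounds were tested in concentration-response format on HT-1080-NT cells for 48 hours at 37 degrees C. Cell viability came from CellTiter-Glo luminescence; curves were classified by r2, response magnitude and activity.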
# Active calls of the source: *; ? = inconclusive; · = no result shown; [ ] = another dose, or the depositor's remark. Unless noted, the call rests on the fitted dose curve; in most records, active means well fitted curve in the direction sought with a large enough effect; inconclusive means small, poorly fitted or top-dose-only effect, or another doubt; inactive means no such curve, though single readings can be large; an effect the other way counts as inactive or inconclusive. Unless noted, on the % scale 0 is the no-effect control and ±100 the full control effect.
SMILES,DT40 TDP1 no CPT,12-LOX inh,IL1B secr inh,HT1080 IDH1KD tx,TDP1 cell CPT,HT1080-NT tox
Cc1ccc(CNC(=O)CCc2ncc(-c3ccc(F)cc3)o2)cc1,·,5.6%,·,·,·,·
Cc1cccc(Oc2cc([N+](=O)[O-])cc3c2C(=O)Nc2ccccc2O3)c1,13µM*,?,0.0,-22.9%,?,-2.5%
O=Cc1cccc(-c2ccc(O)cc2)c1,·,3.2%[12.5 µM],·,·,·,·
CN1C(=O)Cc2cc(S(=O)(=O)CCC(=O)NC3CCCCCCC3)ccc21,·,-6.1%,·,·,·,·
COc1ccc(-c2noc(CN(C(=O)c3c(-c4ccccc4Cl)noc3C)C(C)C)n2)cc1,23.1µM*,10.4%,-5.4,-11.7%,16.4µM*,0.2%
CCCOc1ccc(NC(=O)CCC)c2cccnc12,·,0.0%,·,·,·,·
Cc1ccc(NC(=O)Cc2nn(C)c(=O)c3ccccc23)cc1F,2.59µM*,19.5%,-22.6,?,2.31µM*,?
O=C(CCCc1c[nH]c2ccccc12)Nc1ccc2ccccc2c1,-22.1%,?,-85.2*,-21.8%,-0.1%,-14.4%
COc1ccc(NC(=O)/C(Cl)=C(/Cl)S(=O)Cc2ccc(Cl)cc2)cn1 (stereo not drawn),0.259µM*,?,-102.3*,0.92µM*,0.13µM*,1.3µM*
NC(=O)c1ccsc1NC(=O)c1ccc(S(=O)(=O)N2CCCc3ccccc32)cc1,18.4µM*,-11.6%,0.0,-20.4%,16.4µM*,-18.9%
Cc1nc2cccnc2n1-c1cccc(C(=O)NCc2cccc(Cl)c2)c1,18.4µM*,-18.6%,·,·,20.6µM*,·
CCOC(=O)c1[nH]cnc1C(=O)Nc1ccccc1,-1.3%,6.6%,0.0,15.2%,4.6%,23.1%
O=C(Nc1ccc(N2CCCCC2)c(Cl)c1)c1ccc(N2CCOCC2)c([N+](=O)[O-])c1,12.6µM*,6.8%,-13.0,-14.1%,18.4µM*,0.6%
Cc1nnnn1/C(=C\c1ccccc1)C(=O)OCC(=O)NC1CCCCC1,14.6µM*,-1.6%,-103.3*,18.4µM*,13µM*,?
CC(C)N(Cc1ccccc1)C(=O)COc1ccccc1,?,4.3%,2.7,11.4%,?,17.4%
O=C(C1CCN(C(=O)N2CC3CC(C2)[C@H]2CCCC(=O)N2C3)CC1)N1CCc2ccccc2C1 (stereo partly drawn),·,7.9%,·,·,·,·
CCc1nnc2c(NCCc3ccc(OC)c(OC)c3)nc3ccccc3n12,16.4µM*,-4.9%,-3.9,20.5%,?,?
CCc1cccc(NC(=O)CCc2c[nH]c3ccccc23)c1,·,-14.1%,·,·,·,·
CCOC(=O)C1C(=O)CC(C)(O)C(C(=O)OCC)C1c1ccco1 (stereo not drawn),20.6µM*,-9.6%,7.3,-6.2%,18.4µM*,-0.8%
C=C(C)COc1ccc2c(C)c(CCC(=O)Nc3nccs3)c(=O)oc2c1,·,10.1%,·,·,·,·
C=CC[C@H]1CC(Cc2ccccc2)=C[C@H](CC=C)N1,18.4µM*,?,-75.1*,-2.5%,16.4µM*,-3.7%
O=c1cc(O)n(-c2ccccc2)c(=S)[nH]1,?,?,11.3,11.1%,20.6µM*,4.5%

# Screening data: PubChem BioAssay, National Center for Advancing Translational Sciences (NCATS)
